# PubChem BioAssay AID1159580 (chemical genetic matrix, 2015)
# “And” between values parts separate entries of the source, which are not always exact repeats. Equal values may be shown once. Among all 5,500 compounds or so, about 2,000 (36%) were called active. Not shown: some 18% with an inconclusive outcome. Some of the results follow. Unmarked numbers belong to inactive results. Cut-off read from the data, not from the text of the source: active = normalized growth mostly below about 0.91 (no sharp cut-off); inconclusive = no clear call, values can overlap the other calls; inactive = mostly above about 0.92.
# Assay: chemical genetic growth profiling, strain panel (AID 1159580);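 note: tested at 20 µM; growth read once vehicle control cultures reached saturation at 30 °C; 1 = growth at the plate median or of vehicle wells; lower values mean less growth of the strain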
# Conditions: S. cerevisiae deletion strains, growth OD
smiles,measurement,setting,value
COC1=CC(=O)C=C(OC)C1=O,normalized growth,"locus YAL021C, strain ccr4, active compounds read low",1.03
same,normalized growth,"locus YAL026C, strain drs2, active compounds read low",0.978
same,normalized growth,"locus YAL030W, strain snc1, active compounds read low",0.991
same,normalized growth,"locus YBL061C, strain skt5, active compounds read low",0.998
same,normalized growth,"locus YBR009C, strain hhf1, active compounds read low",0.98
same,normalized growth,"locus YBR021W, strain FUR4, active compounds read low",1.12
same,normalized growth,"locus YBR023C, strain chs3, active compounds read low",0.998
same,normalized growth,"locus YBR171W, strain sec66, active compounds read low",1.01
same,normalized growth,"locus YBR229C, strain ROT2, active compounds read low",0.956
same,normalized growth,"locus YBR231C, strain swc5, active compounds read low",0.982
same,normalized growth,"locus YBR279W, strain paf1, active compounds read low",0.992
same,normalized growth,"locus YCL011C, strain gbp2, active compounds read low",1.01
same,normalized growth,"locus YCL016C, strain dcc1, active compounds read low",0.997
same,normalized growth,"locus YCL029C, strain bik1, active compounds read low",0.97
same,normalized growth,"locus YCL061C, strain MRC1, active compounds read low",1.01
same,normalized growth,"locus YCL069W, strain vba3, active compounds read low",1
same,normalized growth,"locus YCR088W, strain abp1, active compounds read low",1
same,normalized growth,"locus YDL005C, strain med2, active compounds read low",1.02
same,normalized growth,"locus YDL035C, strain GPR1, active compounds read low",1.01
same,normalized growth,"locus YDL040C, strain nat1, active compounds read low",0.992
same,normalized growth,"locus YDL074C, strain BRE1, active compounds read low",1.05
same,normalized growth,"locus YDL101C, strain DUN1, active compounds read low",0.975
same,normalized growth,"locus YDL134C, strain PPH21, active compounds read low",0.979
same,normalized growth,"locus YDL185W, strain tfp1, active compounds read low",0.964
same,normalized growth,"locus YDL192W, strain arf1, active compounds read low",0.995
same,normalized growth,"locus YDR001C, strain nth1, active compounds read low",1
same,normalized growth,"locus YDR069C, strain doa4, active compounds read low",1
same,normalized growth,"locus YDR101C, strain arx1, active compounds read low",0.984
same,normalized growth,"locus YDR137W, strain rgp1, active compounds read low",0.88
same,normalized growth,"locus YDR159W, strain sac3, active compounds read low",0.794 (active)
same,normalized growth,"locus YDR162C, strain NBP2, active compounds read low",0.982
same,normalized growth,"locus YDR195W, strain ref2",1.18 [resistant] (active)
same,normalized growth,"locus YDR297W, strain sur2, active compounds read low",0.978
same,normalized growth,"locus YDR318W, strain mcm21, active compounds read low",0.998
same,normalized growth,"locus YDR334W, strain swr1, active compounds read low",1.01
same,normalized growth,"locus YDR335W, strain msn5, active compounds read low",1.01
same,normalized growth,"locus YDR388W, active compounds read low",0.983
same,normalized growth,"locus YDR392W, strain spt3, active compounds read low",0.879
same,normalized growth,"locus YDR502C, strain sam2, active compounds read low",0.988
same,normalized growth,"locus YEL003W, strain gim4, active compounds read low",0.992
same,normalized growth,"locus YEL037C, strain rad23, active compounds read low",1.01
same,normalized growth,"locus YEL061C, strain CIN8 (second series), active compounds read low",1
same,normalized growth,"locus YEL061C, strain CIN8, active compounds read low",0.988
same,normalized growth,"locus YER015W, strain faa2, active compounds read low",0.997
same,normalized growth,"locus YER016W, strain bim1, active compounds read low",0.97
same,normalized growth,"locus YER110C, active compounds read low",0.97
same,normalized growth,"locus YER111C, strain swi4, active compounds read low",1.01
same,normalized growth,"locus YER155C, strain BEM2 (second series), active compounds read low",1.02
same,normalized growth,"locus YER155C, strain BEM2, active compounds read low",1
same,normalized growth,"locus YER167W, strain BCK2, active compounds read low",1
same,normalized growth,"locus YFR010W, strain ubp6, active compounds read low",1
same,normalized growth,"locus YGL078C, strain dbp3, active compounds read low",0.99
same,normalized growth,"locus YGL086W, strain mad1, active compounds read low",0.983
same,normalized growth,"locus YGL167C, strain pmr1, active compounds read low",0.987
same,normalized growth,"locus YGL173C, strain kem1, active compounds read low",1.01
same,normalized growth,"locus YGL227W, strain vid30, active compounds read low",0.998
same,normalized growth,"locus YGL240W, strain doc1, active compounds read low",0.914
same,normalized growth,"locus YGL248W, strain PDE1, active compounds read low",0.996
same,normalized growth,"locus YGL253W, strain hxk2, active compounds read low",1.01
same,normalized growth,"locus YGR135W, strain pre9, active compounds read low",1
same,normalized growth,"locus YGR252W, strain gcn5, active compounds read low",1.16
same,normalized growth,"locus YHR013C, strain ard1, active compounds read low",1.04
same,normalized growth,"locus YHR027C, strain rpn1, active compounds read low",0.995
same,normalized growth,"locus YHR030C, strain SLT2, active compounds read low",0.994 and 1.02
same,normalized growth,"locus YHR079C, strain IRE1 (second series), active compounds read low",0.984
same,normalized growth,"locus YHR079C, strain IRE1, active compounds read low",1.01
same,normalized growth,"locus YHR094C, strain hxt1, active compounds read low",0.976
same,normalized growth,"locus YHR129C, strain ARP1, active compounds read low",0.997
same,normalized growth,"locus YHR142W, strain chs7, active compounds read low",1.01
same,normalized growth,"locus YHR200W, strain rpn10, active compounds read low",1.01
same,normalized growth,"locus YIL066C, strain RNR3, active compounds read low",0.988
same,normalized growth,"locus YIL073C, strain SPO22, active compounds read low",0.975
same,normalized growth,"locus YIL125W, strain kgd1, active compounds read low",0.995
same,normalized growth,"locus YIR030C, strain dcg1, active compounds read low",0.989
same,normalized growth,"locus YJL092W, strain hpr5, active compounds read low",1
same,normalized growth,"locus YJL095W, strain BCK1 (second series), active compounds read low",0.996
same,normalized growth,"locus YJL095W, strain BCK1, active compounds read low",0.982 and 1.03
same,normalized growth,"locus YJL115W, strain asf1, active compounds read low",1.01
same,normalized growth,"locus YJL129C, strain trk1, active compounds read low",1.01
same,normalized growth,"locus YJL134W, strain LCB3, active compounds read low",0.99
same,normalized growth,"locus YJL154C, strain vps35, active compounds read low",1.01
same,normalized growth,"locus YJL164C, strain tpk1, active compounds read low",0.999
same,normalized growth,"locus YJL166W, strain qcr8, active compounds read low",0.99
same,normalized growth,"locus YJL168C, strain set2, active compounds read low",0.998
same,normalized growth,"locus YJL187C, strain SWE1 (second series), active compounds read low",0.987
same,normalized growth,"locus YJR043C, strain POL32, active compounds read low",1
same,normalized growth,"locus YJR066W, strain TOR1, active compounds read low",0.941
